Here are results for seven molecules from PubChem BioAssay (NCI).

Each structure is given as a SMILES string. Compounds without any hit were thinned out: in the full panel of roughly 83,000, 20% have a hit.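 96-well plates, one dose, 48 hours. Percent growth reported; active if below 10.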 Values without a mark were called inactive. Activity calls are given as the source filed them.

Test systems include DU-145 prostate; K-562 leukemia; MALME-3M melanoma; MDA-MB-231 breast; RXF 393 renal; SF-268 CNS; SF-295 CNS; SF-539 CNS; UACC-257 melanoma; M14 melanoma; HCT-15 colon; HT29 colon; SNB-75 CNS; SNB-19 CNS; U251 CNS; PC-3 prostate; SK-MEL-5 melanoma; UACC-62 melanoma; LOX IMVI melanoma; SK-MEL-28 melanoma.
Holding throughout (assay): NCI-60 one-dose screen, 48 h (100 = growth as untreated, 0 = no growth, -100 = all killed)
Holding throughout (conditions): 10 µM unless noted

Turning to `N#Cc1c(N)nn(C(=O)c2ccc(NC(=O)c3ccccn3)cc2)c1-c1ccc(Cl)cc1`, the growth in the test with DU-145 prostate was 3.96% (active); in the test with K-562 leukemia, 34.2%; with MALME-3M melanoma, -17.5% (active); in the test on MDA-MB-231 breast, 61.1%; with RXF 393 renal, 54%; in the test on SF-268 CNS, -8.49% (active). The growth was 54.9% in the test with SF-295 CNS; -27.8% (active) with SF-539 CNS; 48% in the test with UACC-257 melanoma; 17.1% with M14 melanoma; 32.9% with HCT-15 colon; 18.1% in the test on HT29 colon. The growth with SNB-75 CNS was 27.3%; with SNB-19 CNS it was 23.4%; in the test with U251 CNS, -39.2% (active); with PC-3 prostate, 15.5%; with SK-MEL-5 melanoma, 25%; in the test with UACC-62 melanoma, 43.1%. Also, the growth was 30.5% in the test with LOX IMVI melanoma and 70.4% with SK-MEL-28 melanoma.
`COc1ccc(-c2c(N)n[nH]c2-c2ccc(Cl)cc2O)cc1OC`: the growth with DU-145 prostate was 101%; in the test with K-562 leukemia, 75.5%; with MALME-3M melanoma, 105%; in the test with MDA-MB-231 breast it was 106%; with RXF 393 renal it was 98.2%; in the test with SF-268 CNS, 102%. Also, the growth in the test on SF-295 CNS was 99.2%; in the test on SF-539 CNS it was 100%; in the test on UACC-257 melanoma it was 93%; in the test on M14 melanoma it was 93.2%; in the test on HCT-15 colon, 88.5%; in the test with HT29 colon, 111%. Further, the growth with SNB-75 CNS was 91.3%; in the test on SNB-19 CNS it was 97.7%; in the test on U251 CNS, 95.6%; with PC-3 prostate, 86.3%; in the test with SK-MEL-5 melanoma, 93.7%; with UACC-62 melanoma, 76.3%. Further, the figures for the growth in the test with LOX IMVI melanoma and in the test on SK-MEL-28 melanoma were 89.5% and 106%, respectively.
For the molecule `O=C(NC(CSSCC(NC(=O)c1ccccc1)C(=O)O)C(=O)O)c1ccccc1` (stereo not given), the growth in the test on DU-145 prostate was 114%; with K-562 leukemia it was 96%; in the test on MALME-3M melanoma, 109%; in the test with MDA-MB-231 breast, 110%; in the test on RXF 393 renal, 116%; with SF-268 CNS, 99.4%. In addition, the growth with SF-295 CNS is 106%; with SF-539 CNS it was 102%; in the test on UACC-257 melanoma, 102%; with M14 melanoma, 98.9%; in the test with HCT-15 colon, 99.8%; in the test on HT29 colon, 103%. In addition, the growth in the test with SNB-75 CNS is 102%; with SNB-19 CNS, 107%; with U251 CNS, 104%; in the test with PC-3 prostate, 95.8%; in the test with SK-MEL-5 melanoma, 108%; in the test with UACC-62 melanoma, 99.6%. Also, the values for the growth with LOX IMVI melanoma and in the test on SK-MEL-28 melanoma were 95.7% and 118%, respectively.
As to `CN(C)c1ccc(-c2ccc3[nH]c(=O)nc(-c4ccccc4)c3c2)cn1`, the growth is 65.1% with DU-145 prostate; 7.91% (active) with K-562 leukemia; 51.2% in the test on MALME-3M melanoma; 44.6% with MDA-MB-231 breast; 64.5% with RXF 393 renal; 55.5% in the test with SF-268 CNS. Also, the growth was 39.5% in the test on SF-295 CNS; 28.3% in the test with SF-539 CNS; 80.8% with UACC-257 melanoma; 13.7% with M14 melanoma; 28.1% in the test on HCT-15 colon; 14.1% in the test on HT29 colon. The growth was 27.9% in the test on SNB-75 CNS; 50.4% with SNB-19 CNS; 38.1% with U251 CNS; 47.2% in the test on PC-3 prostate; 39.6% in the test with SK-MEL-5 melanoma; 48.5% in the test with UACC-62 melanoma. The growth with LOX IMVI melanoma was 38.5%; in the test with SK-MEL-28 melanoma it was 55.8%.
Turning to `CCN(CC)CCCNc1ccc(Nc2ccc(OC)cc2)cc1`, the growth in the test with DU-145 prostate is 90.7%; in the test on K-562 leukemia, 34.1%; in the test on MALME-3M melanoma, 104%; in the test on MDA-MB-231 breast it was 34.6%; with RXF 393 renal, 90.5%; in the test with SF-268 CNS it was 77.5%. For the same molecule, the growth was 120% in the test on SF-295 CNS; 98.6% with SF-539 CNS; 87.4% in the test on UACC-257 melanoma; 94.7% in the test with M14 melanoma; 105% in the test on HCT-15 colon; 67.5% in the test with HT29 colon. The growth in the test with SNB-75 CNS was 80%; with SNB-19 CNS it was 102%; in the test with U251 CNS, 79.8%; in the test on PC-3 prostate it was 55.3%; in the test on SK-MEL-5 melanoma it was 91.2%; in the test on UACC-62 melanoma, 95.8%. Further, the figures for the growth in the test on LOX IMVI melanoma and in the test on SK-MEL-28 melanoma were 86.4% and 101%, respectively.
As for `O=C1CC(N2C(=O)/C(=C/C(Cl)=C\c3ccc([N+](=O)[O-])cc3)SC2=S)C(=O)N1c1ccc(O)cc1` (stereo not given), the growth is 0.996% (active) in the test on DU-145 prostate; 6.6% (active) in the test on K-562 leukemia; -39% (active) in the test on MALME-3M melanoma; -10.3% (active) in the test with MDA-MB-231 breast; -70.5% (active) in the test with RXF 393 renal; 5.72% (active) in the test with SF-268 CNS. The growth with SF-295 CNS was -37.2% (active); in the test with SF-539 CNS, -28.8% (active); in the test with UACC-257 melanoma, -5.88% (active); in the test on M14 melanoma it was -7.42% (active); with HCT-15 colon, -38.2% (active); in the test on HT29 colon it was -16.7% (active). The growth is 14.9% with SNB-75 CNS; -9.69% (active) in the test with SNB-19 CNS; -39.5% (active) in the test with U251 CNS; 5.02% (active) in the test with PC-3 prostate; -39.1% (active) in the test with SK-MEL-5 melanoma; -63.2% (active) in the test on UACC-62 melanoma. The growth with LOX IMVI melanoma was -83.7% (active); in the test on SK-MEL-28 melanoma it was -34% (active).
For `CC1(C)OC2C(CO[Si](C)(C)C(C)(C)C)OC(n3c(I)c(C#C[Si](C)(C)C)c(=O)[nH]c3=O)C2O1` (stereo not given), the growth is 107% in the test on DU-145 prostate; 67.5% in the test on K-562 leukemia; 109% with MALME-3M melanoma; 98% in the test on MDA-MB-231 breast; -32.9% (active) in the test with RXF 393 renal; 108% with SF-268 CNS. Moreover, the growth was 140% in the test on SF-295 CNS; 105% in the test with SF-539 CNS; 91.3% with UACC-257 melanoma; 106% in the test on M14 melanoma; 93% in the test with HCT-15 colon; -32.6% (active) in the test on HT29 colon. Besides, the growth is -71.4% (active) with SNB-75 CNS; 105% in the test on SNB-19 CNS; 88.4% in the test with U251 CNS; 91.4% in the test with PC-3 prostate; 95.9% in the test on SK-MEL-5 melanoma; 92.8% in the test with UACC-62 melanoma. The growth with LOX IMVI melanoma was 86.6%; in the test on SK-MEL-28 melanoma, -53.9% (active).
